nsP2pro primary – inhibitors of chikungunya virus nsP2 protease; Q8JUX6; FRET peptide cleavage, nsP2pro, fluorescence 1 h; 31,000 tested, 1.1% active; AID 1964107; Potency, µM (highest dose often 24.9 µM), without a hit: at the highest dose activity change, negative = inhibition, usual class: inhibitors; also: nearly all actives have a fitted effect of over 60% in size
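Recombinant nsP2pro (150 nM) was preincubated with compound 15 min at room temperature in 10 mM Tris-HCl pH 8.0, 0.01% Tween 20. Peptide 2 FRET substrate (2.5 uM) was then added and fluorescence read after 1 h. Seven-point series, up to 25 uM.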
nsP2 cell sec – inhibits CHIKV nsP2 protease in cells | cell-based CHIKV nsP2 protease reporter assay | AID 1964100 | shares compounds with nsP2pro primary | Potency, µM (highest dose often 51.1 µM), without a hit: at the top dose activity change, negative = inhibition, actives largely listed as inhibitors | 450 tested, 10% active; also: nearly all actives have a fitted effect of over 70% in size
CHIKV NSP2 FL – full-length CHIKV NSP2 protease inhibition, selectivity. shares compounds with nsP2pro primary. 410 tested, 39% active. Full-length CHIKV NSP2 protease enzymatic counterscreen. Potency, µM (series often up to 50.7 µM), without a hit: at the top dose activity change, negative = inhibition, most hits filed as inhibitors; also: nearly all actives have a fitted effect of over 65% in size
Furin counterscr – selectivity counter-screen for CHIKV nsP2 protease inhibitors: human furin | 410 tested, 6% active | AID 1964102 | Potency, µM (titrated, usually from 50.6 µM), inactives show at the top dose activity change, negative = inhibition, usual class: inhibitors | shares compounds with nsP2pro primary | Recombinant human furin enzymatic counterscreen, fluorogenic substrate
nsP2 NS23 pep – selectivity test for CHIKV nsP2 protease inhibitors: endogenous NS2/3 peptide; Purified CHIKV nsP2 protease, endogenous NS2/3 peptide cleavage; Potency, µM (doses to about 51 µM), inactives show at the highest dose activity change, negative = inhibition, hits mostly inhibitors; AID 1964103; shares compounds with nsP2pro primary; 410 tested, 34% active; also: nearly all actives have a fitted effect of over 55% in size
Papain counter – selectivity counter-screen for CHIKV nsP2 protease inhibitors: papain | shares compounds with nsP2pro primary | 410 tested, 5% active | purified papain protease activity, enzymatic inhibition | Potency, µM (titrated, usually from 51 µM), inactives show at the highest dose activity change, negative = inhibition, most hits filed as inhibitors
nsP2pro conf qHTS – CHIKV nsP2 protease inhibition, confirmatory qHTS; CHIKV nsP2 protease enzymatic activity, qHTS; Potency, µM (highest dose often 25.5 µM), for inactives: at the highest dose activity change, negative = inhibition, usual class: inhibitors; shares compounds with nsP2pro primary; 410 tested, 43% active; also: nearly all actives have a fitted effect of over 75% in size
HCV NS3 4A cs – selectivity counter-screen for CHIKV nsP2 protease inhibitors: HCV NS3/4A; Potency, µM (doses to about 50.9 µM), actives largely listed as inhibitors; shares compounds with nsP2pro primary; AID 1964106; HCV NS3/4A protease biochemical counterscreen; 410 tested, 20% active; also: nearly all actives have a fitted effect of over 55% in size
Numbers without * were called inactive; i = inactive; ? = inconclusive; [ ] = remark or other dose. The sample as a whole holds a higher share of hits than the screen did. Calls follow the shape of the full dose curve. % is scaled to controls: 0 for no effect and ±100 for the full control effect; potency is read from the fitted curve at half-maximal effect.

SMILES	nsP2pro primary	others
CCOC(=O)c1ccc2nc(C)cc(Nc3cccc(C(=O)O)c3)c2c1	0.2%
C[C@@H]1[C@H](c2ccccc2)C[C@H](NC(=O)c2cnc3c(c2)C[C@@]2(C3)C(=O)Nc3ncccc32)C(=O)N1CC(F)(F)F	-8.4%
Cc1noc2c(NC3CCC(O)CC3)cc(-c3cccnc3)nc12 (stereo unspecified)	2.9%[39.2 µM]
CC(=O)O[C@@H]1C[C@H](O)[C@@]23CO[C@H](O)[C@]1(C)C2C[C@@H](O)[C@]1(C)C3C(=O)[C@H](OC(C)=O)[C@@]2(C)[C@H](c3ccoc3)C[C@H]3O[C@]321 (stereo partly specified)	-2.2%[10 µM]
OCCN1C[C@H](O)[C@@H](O)[C@H](O)[C@H]1CO	-8.3%
CCN1Cc2ccccc2NC(=O)C12CCNC2 (stereo unspecified)	8.91µM*	nsP2 cell sec=?;CHIKV NSP2 FL=6.43µM*;Furin counterscr=-22.5%;nsP2 NS23 pep=14.4µM*;Papain counter=-3.7%;nsP2pro conf qHTS=8.85µM*;HCV NS3 4A cs=3.62µM*
COC(=O)C[C@H]1C(C)(C)[C@H](OC(C)=O)C2CC3=C4CC(=O)O[C@@H](c5ccoc5)[C@]4(C)CCC3[C@@]1(C)C2=O (stereo partly specified)	-2.1%[10 µM]
CC(=O)N1c2nc(-c3ccco3)nn2C2(CCCCC2)[C@@H]2CCCC[C@@H]21	-28.5%
CC(C)(C#Cc1ccc(-c2ccc(Cl)c3c(NS(C)(=O)=O)nn(CC(F)(F)F)c23)c([C@H](Cc2cc(F)cc(F)c2)NC(=O)Cn2nc(C(F)(F)F)c3c2C(F)(F)[C@@H]2C[C@H]32)n1)S(C)(=O)=O	-14.2%
COc1nccc(-c2nc(Nc3ccc(F)c(F)c3)c3ccccc3n2)c1Cl	i
O=c1[nH]c(C2CCN(Cc3ccc(-c4cccnc4)cc3)CC2)nc2ccc(F)cc12	-22.8%
Cc1ccc(S(=O)(=O)Nc2ccncc2C(=O)Nc2nc(-c3ccccc3)cs2)cc1	3.9%
C=CCN1C[C@H](C(=O)N(CCCN(C)C)C(=O)NCC)C[C@@H]2c3cccc4[nH]cc(c34)C[C@H]21	?	nsP2 cell sec=7.2%;CHIKV NSP2 FL=-7.5%;Furin counterscr=-2.4%;nsP2 NS23 pep=-8.2%;Papain counter=-8.1%;nsP2pro conf qHTS=29.5%;HCV NS3 4A cs=i
Cc1ccc(S(=O)(=O)Nc2cc(F)ccc2C(=O)Nc2nc(-c3ccccc3)cs2)cc1	i
O=C(COc1ccccc1CNc1ccccc1)Nc1ccc(F)cc1	-49.0%
Oc1ccc(NCc2ccccc2OCc2ccc(Cl)cc2)cc1	2.39µM*	nsP2 cell sec=11.6µM*;CHIKV NSP2 FL=13µM*;Furin counterscr=-12.4%;nsP2 NS23 pep=?;Papain counter=-11.6%;nsP2pro conf qHTS=?;HCV NS3 4A cs=13µM*
O=C(Nc1ccc(OC(F)(F)Cl)cc1)c1cnc(N2CC[C@@H](O)C2)c(-c2ccn[nH]2)c1	44.5%
Oc1ccc(CNc2ccccc2C(F)(F)F)c2cccnc12	i
CNC(=O)c1cc(C)nc2onc(C3CCCN(C(=O)Cc4ccc(OC)cc4)C3)c12 (stereo unspecified)	-7.8%
O=C1Nc2ccccc2CN(CC2CCCCC2)C12CCNC2 (stereo unspecified)	7.1%
CC(C)/C=C1\NC(=O)C(C(C)C)n2c1nc1c(c2=O)C=CC=CO1 (stereo unspecified)	-21.7%
COC1/C=C/C(C)(O)C(SCC(N)C(=O)O)CC(=O)OC(C)C(C)CC/C=C/1C (stereo unspecified)	-19.9%[10 µM]

High-throughput results deposited in PubChem BioAssay by National Center for Advancing Translational Sciences (NCATS).
